Measurements reported in publication PMC11006913.
Substitutions are numbered along the chain they refer to.

Tests used:
Assay in all cases: PBM; 200 nM protein, PBS
Conditions in all cases: dsDNA, one strand shown
SIX6 [1] = molecular target: T1, SIX6 (Homo sapiens, UniProt O95475 114-200, L167I)
T1 sequence: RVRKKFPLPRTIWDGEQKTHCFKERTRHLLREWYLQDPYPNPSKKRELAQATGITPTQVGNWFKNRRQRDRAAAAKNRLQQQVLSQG

SIX6 [2] = molecular target: T2, SIX6 (Homo sapiens, UniProt O95475 114-200, L143V)
T2 sequence: T1 sequence with L30V, I54L

SIX6 [3] = molecular target: T3, SIX6 (Homo sapiens, UniProt O95475 114-200, H141N)
T3 sequence: T1 sequence with H28N, I54L

SIX6 [4] = molecular target: T4, SIX6 (Homo sapiens, UniProt O95475 114-200, T165P)
T4 sequence: T1 sequence with T52P, I54L

SIX6 [5] = molecular target: T5, SIX6 (Homo sapiens, UniProt O95475 114-200, L167M)
T5 sequence: T1 sequence with I54M

SIX6 [6] = molecular target: T6, SIX6 (Homo sapiens, UniProt O95475 114-200, L143M)
T6 sequence: T1 sequence with L30M, I54L

SIX6 [7] = molecular target: T7, SIX6 (Homo sapiens, UniProt O95475 114-200, L143I)
T7 sequence: T1 sequence with L30I, I54L

SIX6 [8] = molecular target: T8, SIX6 (Homo sapiens, UniProt O95475 114-200, T165G)
T8 sequence: T1 sequence with T52G, I54L

SIX6 [9] = molecular target: T9, SIX6 (Homo sapiens, UniProt O95475 114-200, T139Q)
T9 sequence: T1 sequence with T26Q, I54L

SIX6 [10] = molecular target: T10, SIX6 (Homo sapiens, UniProt O95475 114-200, T165A)
T10 sequence: T1 sequence with T52A, I54L

SIX6 [11] = molecular target: T11, SIX6 (Homo sapiens, UniProt O95475 114-200, L167V)
T11 sequence: T1 sequence with I54V

SIX6 [12] = molecular target: T12, SIX6 (Homo sapiens, UniProt O95475 114-200)
T12 sequence: T1 sequence with I54L

SIX6 [13] = molecular target: T13, SIX6 (Homo sapiens, UniProt O95475 114-200, T165I)
T13 sequence: T1 sequence with T52I, I54L

Sequence: GGCCCCGA
- binding signal (SIX6 [1]): 9 upbm affinity estimate (log intensity, higher = more binding, comparable within an allelic series)
- binding signal (SIX6 [2]): 8.8 upbm affinity estimate (log intensity, higher = more binding, comparable within an allelic series)
- binding signal (SIX6 [3]): 8.92 upbm affinity estimate (log intensity, higher = more binding, comparable within an allelic series)
- binding signal (SIX6 [4]): 8.86 upbm affinity estimate (log intensity, higher = more binding, comparable within an allelic series)
- binding signal (SIX6 [5]): 8.96 upbm affinity estimate (log intensity, higher = more binding, comparable within an allelic series)
- binding signal (SIX6 [6]): 8.93 upbm affinity estimate (log intensity, higher = more binding, comparable within an allelic series)
- binding signal (SIX6 [7]): 8.91 upbm affinity estimate (log intensity, higher = more binding, comparable within an allelic series)
- binding signal (SIX6 [8]): 9.02 upbm affinity estimate (log intensity, higher = more binding, comparable within an allelic series)
- binding signal (SIX6 [9]): 9.12 upbm affinity estimate (log intensity, higher = more binding, comparable within an allelic series)
- binding signal (SIX6 [10]): 8.81 upbm affinity estimate (log intensity, higher = more binding, comparable within an allelic series)
- binding signal (SIX6 [11]): 8.95 upbm affinity estimate (log intensity, higher = more binding, comparable within an allelic series)
- binding signal (SIX6 [12]): 8.99 upbm affinity estimate (log intensity, higher = more binding, comparable within an allelic series)
- binding signal (SIX6 [13]): 8.84 upbm affinity estimate (log intensity, higher = more binding, comparable within an allelic series)

Sequence: CGCAGCGC
- binding signal (SIX6 [1]): 9.07 upbm affinity estimate (log intensity, higher = more binding, comparable within an allelic series)
- binding signal (SIX6 [2]): 8.94 upbm affinity estimate (log intensity, higher = more binding, comparable within an allelic series)
- binding signal (SIX6 [3]): 9.04 upbm affinity estimate (log intensity, higher = more binding, comparable within an allelic series)
- binding signal (SIX6 [4]): 8.96 upbm affinity estimate (log intensity, higher = more binding, comparable within an allelic series)
- binding signal (SIX6 [5]): 9.06 upbm affinity estimate (log intensity, higher = more binding, comparable within an allelic series)
- binding signal (SIX6 [6]): 9.12 upbm affinity estimate (log intensity, higher = more binding, comparable within an allelic series)
- binding signal (SIX6 [7]): 9.01 upbm affinity estimate (log intensity, higher = more binding, comparable within an allelic series)
- binding signal (SIX6 [8]): 8.94 upbm affinity estimate (log intensity, higher = more binding, comparable within an allelic series)
- binding signal (SIX6 [9]): 8.99 upbm affinity estimate (log intensity, higher = more binding, comparable within an allelic series)
- binding signal (SIX6 [10]): 8.97 upbm affinity estimate (log intensity, higher = more binding, comparable within an allelic series)
- binding signal (SIX6 [11]): 9.06 upbm affinity estimate (log intensity, higher = more binding, comparable within an allelic series)
- binding signal (SIX6 [12]): 8.95 upbm affinity estimate (log intensity, higher = more binding, comparable within an allelic series)
- binding signal (SIX6 [13]): 9.02 upbm affinity estimate (log intensity, higher = more binding, comparable within an allelic series)

Sequence: GTGATACA
- binding signal (SIX6 [1]): 11.4 upbm affinity estimate (log intensity, higher = more binding, comparable within an allelic series)
- binding signal (SIX6 [2]): 10.4 upbm affinity estimate (log intensity, higher = more binding, comparable within an allelic series)
- binding signal (SIX6 [3]): 11.4 upbm affinity estimate (log intensity, higher = more binding, comparable within an allelic series)
- binding signal (SIX6 [4]): 9.76 upbm affinity estimate (log intensity, higher = more binding, comparable within an allelic series)
- binding signal (SIX6 [5]): 10.8 upbm affinity estimate (log intensity, higher = more binding, comparable within an allelic series)
- binding signal (SIX6 [6]): 11.2 upbm affinity estimate (log intensity, higher = more binding, comparable within an allelic series)
- binding signal (SIX6 [7]): 10.4 upbm affinity estimate (log intensity, higher = more binding, comparable within an allelic series)
- binding signal (SIX6 [8]): 11.3 upbm affinity estimate (log intensity, higher = more binding, comparable within an allelic series)
- binding signal (SIX6 [9]): 11.3 upbm affinity estimate (log intensity, higher = more binding, comparable within an allelic series)
- binding signal (SIX6 [10]): 11.3 upbm affinity estimate (log intensity, higher = more binding, comparable within an allelic series)
- binding signal (SIX6 [11]): 11.1 upbm affinity estimate (log intensity, higher = more binding, comparable within an allelic series)
- binding signal (SIX6 [12]): 11 upbm affinity estimate (log intensity, higher = more binding, comparable within an allelic series)
- binding signal (SIX6 [13]): 11.2 upbm affinity estimate (log intensity, higher = more binding, comparable within an allelic series)

Sequence: AGTATCAC
- binding signal (SIX6 [1]): 11.3 upbm affinity estimate (log intensity, higher = more binding, comparable within an allelic series)
- binding signal (SIX6 [2]): 10.3 upbm affinity estimate (log intensity, higher = more binding, comparable within an allelic series)
- binding signal (SIX6 [3]): 11.2 upbm affinity estimate (log intensity, higher = more binding, comparable within an allelic series)
- binding signal (SIX6 [4]): 9.74 upbm affinity estimate (log intensity, higher = more binding, comparable within an allelic series)
- binding signal (SIX6 [5]): 10.6 upbm affinity estimate (log intensity, higher = more binding, comparable within an allelic series)
- binding signal (SIX6 [6]): 11 upbm affinity estimate (log intensity, higher = more binding, comparable within an allelic series)
- binding signal (SIX6 [7]): 10.3 upbm affinity estimate (log intensity, higher = more binding, comparable within an allelic series)
- binding signal (SIX6 [8]): 11.3 upbm affinity estimate (log intensity, higher = more binding, comparable within an allelic series)
- binding signal (SIX6 [9]): 11.3 upbm affinity estimate (log intensity, higher = more binding, comparable within an allelic series)
- binding signal (SIX6 [10]): 11.3 upbm affinity estimate (log intensity, higher = more binding, comparable within an allelic series)
- binding signal (SIX6 [11]): 11 upbm affinity estimate (log intensity, higher = more binding, comparable within an allelic series)
- binding signal (SIX6 [12]): 11 upbm affinity estimate (log intensity, higher = more binding, comparable within an allelic series)
- binding signal (SIX6 [13]): 11 upbm affinity estimate (log intensity, higher = more binding, comparable within an allelic series)

Sequence: CAGCCCCG
- binding signal (SIX6 [1]): 8.86 upbm affinity estimate (log intensity, higher = more binding, comparable within an allelic series)
- binding signal (SIX6 [2]): 8.79 upbm affinity estimate (log intensity, higher = more binding, comparable within an allelic series)
- binding signal (SIX6 [3]): 8.86 upbm affinity estimate (log intensity, higher = more binding, comparable within an allelic series)
- binding signal (SIX6 [4]): 8.88 upbm affinity estimate (log intensity, higher = more binding, comparable within an allelic series)
- binding signal (SIX6 [5]): 8.84 upbm affinity estimate (log intensity, higher = more binding, comparable within an allelic series)
- binding signal (SIX6 [6]): 8.78 upbm affinity estimate (log intensity, higher = more binding, comparable within an allelic series)
- binding signal (SIX6 [7]): 8.82 upbm affinity estimate (log intensity, higher = more binding, comparable within an allelic series)
- binding signal (SIX6 [8]): 8.82 upbm affinity estimate (log intensity, higher = more binding, comparable within an allelic series)
- binding signal (SIX6 [9]): 8.98 upbm affinity estimate (log intensity, higher = more binding, comparable within an allelic series)
- binding signal (SIX6 [10]): 8.8 upbm affinity estimate (log intensity, higher = more binding, comparable within an allelic series)
- binding signal (SIX6 [11]): 8.86 upbm affinity estimate (log intensity, higher = more binding, comparable within an allelic series)
- binding signal (SIX6 [12]): 8.8 upbm affinity estimate (log intensity, higher = more binding, comparable within an allelic series)
- binding signal (SIX6 [13]): 8.81 upbm affinity estimate (log intensity, higher = more binding, comparable within an allelic series)

Sequence: TATCATCA
- binding signal (SIX6 [1]): 10.9 upbm affinity estimate (log intensity, higher = more binding, comparable within an allelic series)
- binding signal (SIX6 [2]): 10.3 upbm affinity estimate (log intensity, higher = more binding, comparable within an allelic series)
- binding signal (SIX6 [3]): 10.8 upbm affinity estimate (log intensity, higher = more binding, comparable within an allelic series)
- binding signal (SIX6 [4]): 9.94 upbm affinity estimate (log intensity, higher = more binding, comparable within an allelic series)
- binding signal (SIX6 [5]): 10.5 upbm affinity estimate (log intensity, higher = more binding, comparable within an allelic series)
- binding signal (SIX6 [6]): 10.8 upbm affinity estimate (log intensity, higher = more binding, comparable within an allelic series)
- binding signal (SIX6 [7]): 10.2 upbm affinity estimate (log intensity, higher = more binding, comparable within an allelic series)
- binding signal (SIX6 [8]): 10.8 upbm affinity estimate (log intensity, higher = more binding, comparable within an allelic series)
- binding signal (SIX6 [9]): 10.9 upbm affinity estimate (log intensity, higher = more binding, comparable within an allelic series)
- binding signal (SIX6 [10]): 10.8 upbm affinity estimate (log intensity, higher = more binding, comparable within an allelic series)
- binding signal (SIX6 [11]): 10.6 upbm affinity estimate (log intensity, higher = more binding, comparable within an allelic series)
- binding signal (SIX6 [12]): 10.7 upbm affinity estimate (log intensity, higher = more binding, comparable within an allelic series)
- binding signal (SIX6 [13]): 10.7 upbm affinity estimate (log intensity, higher = more binding, comparable within an allelic series)
